# Results taken from PubChem BioAssay AID1159580 (chemical genetic matrix, 2015).
# Several values for one entry are separate records, joined by “and”; a condition that tells them apart may be missing. Equal values may be shown once. The campaign covered roughly 5,500 compounds. About 2,000 (36%) were called active. Roughly 18% stayed inconclusive and do not appear here. Cut-off read from the data, not from the text of the source: active = normalized growth mostly below about 0.91 (no sharp cut-off); inconclusive = no clear call, values can overlap the other calls; inactive = mostly above about 0.92. The list shows a part of the results.
# Test: chemical genetic growth profiling, strain panel (AID 1159580);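 note: tested at 20 µM; growth read once vehicle control cultures reached saturation at 30 °C; 1 = growth at the plate median or of vehicle wells; lower values mean less growth of the strain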
# Settings: S. cerevisiae deletion strains, growth OD
compound,measurement,setting,value
CC(=O)O[C@]1(C(C)=O)CCC2C3C=C(C)C4=CC(=O)CCC4(C)C3CCC21C (stereo partly specified),normalized growth,"locus YAL013W, strain DEP1, stronger effect = lower value",0.897 (active)
same,normalized growth,"locus YAL021C, strain ccr4, stronger effect = lower value",1.04 (inactive)
same,normalized growth,"locus YAL026C, strain drs2, stronger effect = lower value",0.961 (inactive)
same,normalized growth,"locus YAL030W, strain snc1, stronger effect = lower value",0.959 (inactive)
same,normalized growth,"locus YBL061C, strain skt5, stronger effect = lower value",0.932 (inactive)
same,normalized growth,"locus YBR009C, strain hhf1, stronger effect = lower value",0.916 (inactive)
same,normalized growth,"locus YBR021W, strain FUR4, stronger effect = lower value",0.924 (inactive)
same,normalized growth,"locus YBR023C, strain chs3, stronger effect = lower value",0.92 (inactive)
same,normalized growth,"locus YBR171W, strain sec66, stronger effect = lower value",0.926 (inactive)
same,normalized growth,"locus YBR229C, strain ROT2, stronger effect = lower value",0.985 (inactive)
same,normalized growth,"locus YBR231C, strain swc5, stronger effect = lower value",0.933 (inactive)
same,normalized growth,"locus YBR279W, strain paf1, stronger effect = lower value",0.993 (inactive)
same,normalized growth,"locus YCL011C, strain gbp2, stronger effect = lower value",0.975 (inactive)
same,normalized growth,"locus YCL016C, strain dcc1, stronger effect = lower value",0.971 (inactive)
same,normalized growth,"locus YCL029C, strain bik1, stronger effect = lower value",0.958 (inactive)
same,normalized growth,"locus YCL069W, strain vba3, stronger effect = lower value",0.929 (inactive)
same,normalized growth,"locus YCR088W, strain abp1, stronger effect = lower value",0.958 (inactive)
same,normalized growth,"locus YDL005C, strain med2, stronger effect = lower value",0.934 (inactive)
same,normalized growth,"locus YDL035C, strain GPR1, stronger effect = lower value",0.908 (inactive)
same,normalized growth,"locus YDL040C, strain nat1, stronger effect = lower value",0.968 (inactive)
same,normalized growth,"locus YDL074C, strain BRE1, stronger effect = lower value",0.784 (inactive)
same,normalized growth,"locus YDL101C, strain DUN1, stronger effect = lower value",0.982 (inactive)
same,normalized growth,"locus YDL134C, strain PPH21, stronger effect = lower value",0.996 (inactive)
same,normalized growth,"locus YDL185W, strain tfp1, stronger effect = lower value",0.984 (inactive)
same,normalized growth,"locus YDL192W, strain arf1, stronger effect = lower value",0.957 (inactive)
same,normalized growth,"locus YDR001C, strain nth1, stronger effect = lower value",0.964 (inactive)
same,normalized growth,"locus YDR069C, strain doa4, stronger effect = lower value",0.978 (inactive)
same,normalized growth,"locus YDR101C, strain arx1, stronger effect = lower value",0.969 (inactive)
same,normalized growth,"locus YDR137W, strain rgp1, stronger effect = lower value",0.775 (active)
same,normalized growth,"locus YDR150W, strain NUM1, stronger effect = lower value",0.993 (inactive)
same,normalized growth,"locus YDR159W, strain sac3, stronger effect = lower value",0.892 (inactive)
same,normalized growth,"locus YDR162C, strain NBP2, stronger effect = lower value",0.804 (active)
same,normalized growth,"locus YDR195W, strain ref2",0.976 (inactive)
same,normalized growth,"locus YDR297W, strain sur2, stronger effect = lower value",0.951 (inactive)
same,normalized growth,"locus YDR318W, strain mcm21, stronger effect = lower value",0.92 (inactive)
same,normalized growth,"locus YDR334W, strain swr1, stronger effect = lower value",0.962 (inactive)
same,normalized growth,"locus YDR335W, strain msn5, stronger effect = lower value",0.957 (inactive)
same,normalized growth,"locus YDR388W, stronger effect = lower value",0.975 (inactive)
same,normalized growth,"locus YDR392W, strain spt3, stronger effect = lower value",0.445 (active)
same,normalized growth,"locus YDR502C, strain sam2, stronger effect = lower value",0.904 (active)
same,normalized growth,"locus YEL003W, strain gim4, stronger effect = lower value",0.941 (inactive)
same,normalized growth,"locus YEL037C, strain rad23, stronger effect = lower value",0.969 (inactive)
same,normalized growth,"locus YEL061C, strain CIN8 (second series), stronger effect = lower value",0.959 (inactive)
same,normalized growth,"locus YEL061C, strain CIN8, stronger effect = lower value",0.989 (inactive)
same,normalized growth,"locus YER015W, strain faa2, stronger effect = lower value",0.971 (inactive)
same,normalized growth,"locus YER016W, strain bim1, stronger effect = lower value",0.966 (inactive)
same,normalized growth,"locus YER110C, stronger effect = lower value",0.958 (inactive)
same,normalized growth,"locus YER111C, strain swi4, stronger effect = lower value",0.963 (inactive)
same,normalized growth,"locus YER155C, strain BEM2 (second series), stronger effect = lower value",0.859 (active)
same,normalized growth,"locus YER155C, strain BEM2, stronger effect = lower value",1.01 (inactive)
same,normalized growth,"locus YER167W, strain BCK2, stronger effect = lower value",0.88 (active)
same,normalized growth,"locus YFR010W, strain ubp6, stronger effect = lower value",0.961 (inactive)
same,normalized growth,"locus YGL078C, strain dbp3, stronger effect = lower value",0.992 (inactive)
same,normalized growth,"locus YGL086W, strain mad1, stronger effect = lower value",0.91 (active)
same,normalized growth,"locus YGL167C, strain pmr1, stronger effect = lower value",0.955 (inactive)
same,normalized growth,"locus YGL173C, strain kem1, stronger effect = lower value",0.92 (inactive)
same,normalized growth,"locus YGL227W, strain vid30, stronger effect = lower value",0.968 (inactive)
same,normalized growth,"locus YGL240W, strain doc1, stronger effect = lower value",0.925 (inactive)
same,normalized growth,"locus YGL248W, strain PDE1, stronger effect = lower value",0.992 (inactive)
same,normalized growth,"locus YGL253W, strain hxk2, stronger effect = lower value",0.915 (inactive)
same,normalized growth,"locus YGR078C, strain PAC10, stronger effect = lower value",0.836 (active)
same,normalized growth,"locus YGR135W, strain pre9, stronger effect = lower value",0.883 (active)
same,normalized growth,"locus YGR229C, strain SMI1, stronger effect = lower value",0.643 (active)
same,normalized growth,"locus YGR252W, strain gcn5, stronger effect = lower value",0.862 (inactive)
same,normalized growth,"locus YHR013C, strain ard1, stronger effect = lower value",0.998 (inactive)
same,normalized growth,"locus YHR027C, strain rpn1, stronger effect = lower value",0.981 (inactive)
same,normalized growth,"locus YHR030C, strain SLT2, stronger effect = lower value",0.917 (active) and 0.949 (inactive)
same,normalized growth,"locus YHR079C, strain IRE1 (second series), stronger effect = lower value",0.969 (inactive)
same,normalized growth,"locus YHR079C, strain IRE1, stronger effect = lower value",0.958 (inactive)
same,normalized growth,"locus YHR094C, strain hxt1, stronger effect = lower value",0.98 (inactive)
same,normalized growth,"locus YHR129C, strain ARP1, stronger effect = lower value",0.94 (inactive)
same,normalized growth,"locus YHR142W, strain chs7, stronger effect = lower value",0.815 (active)
same,normalized growth,"locus YHR200W, strain rpn10, stronger effect = lower value",0.956 (inactive)
same,normalized growth,"locus YIL066C, strain RNR3, stronger effect = lower value",0.878 (inactive)
same,normalized growth,"locus YIL073C, strain SPO22, stronger effect = lower value",0.887 (inactive)
same,normalized growth,"locus YIL125W, strain kgd1, stronger effect = lower value",0.982 (inactive)
same,normalized growth,"locus YIR030C, strain dcg1, stronger effect = lower value",0.973 (inactive)
same,normalized growth,"locus YJL092W, strain hpr5, stronger effect = lower value",0.944 (inactive)
same,normalized growth,"locus YJL095W, strain BCK1 (second series), stronger effect = lower value",0.931 (inactive)
same,normalized growth,"locus YJL095W, strain BCK1, stronger effect = lower value",0.741 (active) and 0.98 (inactive)
same,normalized growth,"locus YJL115W, strain asf1, stronger effect = lower value",0.973 (inactive)
same,normalized growth,"locus YJL129C, strain trk1, stronger effect = lower value",0.854 (active)
same,normalized growth,"locus YJL134W, strain LCB3, stronger effect = lower value",0.989 (inactive)
same,normalized growth,"locus YJL154C, strain vps35, stronger effect = lower value",0.964 (inactive)
same,normalized growth,"locus YJL164C, strain tpk1, stronger effect = lower value",0.951 (inactive)
same,normalized growth,"locus YJL166W, strain qcr8, stronger effect = lower value",0.863 (active)
same,normalized growth,"locus YJL168C, strain set2, stronger effect = lower value",0.969 (inactive)
same,normalized growth,"locus YJL187C, strain SWE1 (second series), stronger effect = lower value",0.98 (inactive)
same,normalized growth,"locus YJR043C, strain POL32, stronger effect = lower value",0.85 (active)
same,normalized growth,"locus YJR066W, strain TOR1, stronger effect = lower value",0.929 (inactive)
same,normalized growth,"locus YJR075W, strain HOC1, stronger effect = lower value",0.952 (inactive)
